Structures are written as SMILES. In all, about 34,000 compounds went through this assay and fewer than 10 were called active.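 How the source made its calls: active means primary screen hit, no activity in plain HEK293 cells, and in GIRK2-only cells above 5% efficacy rising with concentration; inactive means the rest, including fluorescent compounds.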 Only a sample is shown.

G protein-activated inward rectifier potassium channel 2 (Homo sapiens), sequence (P48051 whole entry, looked up): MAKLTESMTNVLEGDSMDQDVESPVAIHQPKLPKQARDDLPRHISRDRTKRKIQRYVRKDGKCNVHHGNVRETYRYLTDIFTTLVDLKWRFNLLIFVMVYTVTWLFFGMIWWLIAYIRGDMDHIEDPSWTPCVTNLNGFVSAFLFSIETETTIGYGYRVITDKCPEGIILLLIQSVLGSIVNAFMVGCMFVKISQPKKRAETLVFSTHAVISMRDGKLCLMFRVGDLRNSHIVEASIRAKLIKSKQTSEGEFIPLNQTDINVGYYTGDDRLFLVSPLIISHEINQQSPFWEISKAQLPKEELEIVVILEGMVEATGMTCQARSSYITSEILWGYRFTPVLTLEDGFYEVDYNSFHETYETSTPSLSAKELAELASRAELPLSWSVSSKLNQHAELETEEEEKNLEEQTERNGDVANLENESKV

This experiment concerns the target G protein-activated inward rectifier potassium channel 2 (Homo sapiens) (UniProt P48051). Put plainly: activators of NPY4-receptor-primed GIRK2 channels, summary, cell-based, HEK293, thallium flux (AID 1259324). Particulars: HEK293 GIRK2/NPY4 cells, thallium flux fluorescence.
For the compound `Cc1cc(-c2nnc(NC(=O)c3ccc(S(=O)(=O)N4CCCC4)cc3)o2)n(C)n1`, the compound was called inactive. In the case of `COC(=O)c1ccc(OC)cc1CN1C(=O)N(c2cc(F)ccc2F)S(=O)(=O)c2ccccc21`, the call was inactive.

With `Cc1ccc(Nc2ccc(NC(=O)c3ccc(Br)o3)cc2)nn1`, the outcome was inactive. For `Cc1csc(NC(=O)CSc2nc(=O)n(N3CCN(C)CC3)c3c2CCC3)n1` the value was “inactive”; for `Cc1nnc(CNC(=O)C(C)n2nnc3ccccc3c2=O)o1` (centres undefined), “inactive”; for `O=C(NCCN1CCOCC1)C(=O)NCC(F)(F)F`, “inactive”. For `CC(=O)N1CCN(S(=O)(=O)c2ccc(C(=O)NCc3cccnc3)cc2)CC1` the value was “inactive”; for `COc1cc(C(=O)Nc2ccc3c(c2)N(C(=O)C2CC2)CCC3)cc(OC)c1OC`, “inactive”. Take `CC(Sc1ccnc2c1c(=O)n(C)c(=O)n2C)C(=O)O` (centres undefined): the outcome was inactive. The value for `Cn1nc(NC(=O)C(C)(C)Oc2ccc(Cl)cc2)c2c1NC(=O)CC2c1ccco1` (centres undefined) was “inactive”; that for `CS(=O)(=O)c1ccc(NC(=O)c2ccc(Cl)c(S(=O)(=O)N3CCOCC3)c2)cc1` was “inactive”; that for `CCOC(=O)Nc1nc(CC(=O)Nc2ccc(OC)cc2)cs1` was “inactive”. The value for `O=C(NCc1ccc(Cl)cc1)C(=O)NCC1CCN(C(=O)c2cccnc2)CC1` was “inactive”.

Regarding `Cc1cc(S(=O)(=O)NCC(O)c2ccc(C(F)(F)F)cc2)ccc1F` (centres undefined), the outcome was inactive. For `Cc1ccc(Oc2ccc(N(C)C(=O)c3cccc(F)c3)cc2)nn1` the value was “inactive”; for `CCOc1ccc(-c2cc(=O)n(CCCC(=O)Nc3cc(C)ns3)cn2)cc1`, “inactive”; for `Cc1noc(C)c1S(=O)(=O)N1CCN(Cc2nc(-c3ccco3)cs2)CC1`, “inactive”. For the compound `CC1CCN(c2oc(-c3ccc(S(=O)(=O)N(C)Cc4ccccc4)cc3)nc2C#N)CC1`, the call was inactive. The value for `O=C(NCC1CCN(S(=O)(=O)C2CC2)CC1)c1ccccn1` was “inactive”; that for `CCOC(=O)C(CC)Sc1ccnc2c1c(=O)n(C)c(=O)n2C` (centres undefined) was “inactive”; that for `CN1CCN(C(CNC(=O)C(=O)NCc2ccc(Cl)cc2)c2cccn2C)CC1` (centres undefined) was “inactive”.

Take `CCN1CCc2nc(-c3ccccc3)n(CC(=O)Nc3cccc(Cl)c3C)c(=O)c2C1`: the call was inactive. For `CC(C)C(=O)N1CCCc2ccc(NC(=O)C(=O)NCCCc3ccccc3)cc21`, the compound was classed as inactive. For `CCOc1ccc(NS(=O)(=O)c2cccc(OC)c2)cc1` the value was “inactive”; for `COc1cc(S(=O)(=O)N2CCN(CCO)CC2)ccc1Cl`, “inactive”; for `O=C(N1CCC(c2cccs2)CC1)C1(c2ccc(F)cc2)CC1`, “inactive”. The value for `CS(=O)(=O)N1CCN(Cc2nnnn2-c2ccc(F)cc2)CC1` was “inactive”; that for `CCn1c(SCC(=O)N(C)c2ccccc2)nnc1-c1cn(C)nc1OC` was “inactive”; that for `O=C(NCCN1CCC(c2cccs2)CC1)C(=O)Nc1ccc2c(c1)OCO2` was “inactive”.

Source of the values: PubChem BioAssay AID1259324 (C. David Weaver Laboratory, Vanderbilt University, 2017).
